Rows were chosen to be rich in hits. Some 8.7% of all compounds tested hit in one or more screens of this group.
G9a block = G9a (human) methyltransferase inhibition; Q96KQ7; G9a H3K9 monomethylation, AlphaScreen, 2 h; Potency, µM (titrated, usually from 102 µM), inactives show at the top dose activity, negative = inhibition, usual class: inhibitors; hit rate 8.8% among 350,000; AID 504332; note: % is set by controls: 0 for no effect and ±100 for the full control effect; nearly all actives have a fitted effect of over 75% in size
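Quantitative HTS format: methyltransferase activity on a biotin-tagged H3K9 peptide is measured by AlphaScreen, using a rabbit anti-monomethyl-H3K9 antibody with streptavidin donor and anti-IgG acceptor beads. Final levels are 20 nM enzyme, 500 nM peptide, 20 uM SAM; 2 h RT.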
Sfp PPTase inh = inhibitors of Bacillus subtilis Sfp phosphopantetheinyl transferase. Q9F4F7. Biochemical Sfp PPTase activity, qHTS. Potency, µM, without a hit: largest response in the series, negative = inhibition, actives largely listed as inhibitors. hit rate 3.5% among 310,000;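 note: the enzyme is Sfp with the accession as filed and its product quenches rhodamine fluorescence; 0% = enzyme reaction without inhibitor and -100% = no enzyme wells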
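After 15 min at room temperature with compound, 15 nM Sfp received 5 uM rhodamine-CoA plus 12.5 uM BHQ-2-ybbR (50 mM Hepes pH 7.6, 10 mM MgCl2). Rate came from the fluorescence difference over 30 min, ex 525/em 598 nm.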
BAZ2B block = inhibitors of human BAZ2B bromodomain | Q9UIF8 | AlphaScreen BAZ2B-H3K14Ac peptide displacement | Potency, µM (titrated, usually from 114 µM), for inactives: top-dose activity change, negative = inhibition, most hits filed as inhibitors | hit rate 4.4% among 360,000; note: % is set by controls: 0 for no effect and ±100 for the full control effect; nearly all actives have a fitted effect of over 60% in size
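BAZ2B 50 nM plus b-H3(5-23)K14Ac 50 nM, PBS pH 7.4/0.01% Tween-20, 30 min RT; compound added (max 110 uM), 30 min RT; streptavidin donor/Ni-chelate acceptor beads 10 ug/mL final, 20 min dark; AlphaScreen read.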
JMJD2A Tudor = JMJD2A Tudor domain (human) inhibition. O75164. AlphaScreen JMJD2A-Tudor / H3K4me3 peptide binding. Potency, µM (highest dose often 114 µM), for the others: top-dose activity change, negative = inhibition, hits mostly inhibitors. hit rate 4.4% among 390,000. AID 504339; note: % is set by controls: 0 for no effect and ±100 for the full control effect; nearly all actives have a fitted effect of over 50% in size
HP1b chromo inh = HP1-beta chromodomain-methylated histone interaction inhibition; hit rate 0.56% among 390,000; Potency, µM (top dose mostly 114 µM), for inactives: at the top dose activity change, negative = inhibition, most hits filed as inhibitors; AlphaScreen HP1-beta / biotin-H3K9me3 peptide binding; P83916; AID 540317; note: nearly all actives have a fitted effect of over 70% in size
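Compound inhibition of the preformed complex between 50 nM HP1-beta and 50 nM biotinylated H3K9me3 peptide was read by AlphaScreen. Buffer was PBS pH 7.4 with 0.01% Tween-20. Incubations ran 30 min at room temperature, with 10 ug/mL donor/acceptor beads.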
12-LOX inh = ALOX12 (human) lipoxygenase inhibition. P18054. purified 12hLO, xylenol orange hydroperoxide absorbance. Potency, µM (highest dose often 108 µM), for the others: top-dose activity change, negative = inhibition, usual class: inhibitors. hit rate 1.1% among 580,000; note: % is set by controls: 0 for no effect and ±100 for the full control effect
Target sequence (P18054 whole entry, looked up): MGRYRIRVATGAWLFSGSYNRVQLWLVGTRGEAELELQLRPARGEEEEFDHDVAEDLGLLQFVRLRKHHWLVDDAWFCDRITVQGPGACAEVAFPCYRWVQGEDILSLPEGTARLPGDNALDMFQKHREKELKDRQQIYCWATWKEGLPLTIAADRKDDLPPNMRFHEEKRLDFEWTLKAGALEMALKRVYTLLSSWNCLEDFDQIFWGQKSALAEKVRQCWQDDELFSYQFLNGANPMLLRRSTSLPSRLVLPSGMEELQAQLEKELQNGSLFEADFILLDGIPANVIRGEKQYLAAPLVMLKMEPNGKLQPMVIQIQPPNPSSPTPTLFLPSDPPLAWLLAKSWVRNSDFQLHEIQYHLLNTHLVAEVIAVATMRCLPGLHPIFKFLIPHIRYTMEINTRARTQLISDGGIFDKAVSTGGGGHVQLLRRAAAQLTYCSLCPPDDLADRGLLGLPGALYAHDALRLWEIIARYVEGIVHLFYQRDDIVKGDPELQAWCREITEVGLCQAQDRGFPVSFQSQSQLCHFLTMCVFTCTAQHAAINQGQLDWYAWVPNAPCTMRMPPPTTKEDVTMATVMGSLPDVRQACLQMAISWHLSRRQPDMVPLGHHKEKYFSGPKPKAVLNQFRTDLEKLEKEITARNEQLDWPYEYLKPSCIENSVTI
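Purified human 12hLO at 150 nM in 25 mM Hepes, 0.01% Triton X-100, pH 7.0, preincubated 15 min at room temperature with compound. Reaction started with 40 uM arachidonic acid, 30 min at room temperature. Hydroperoxide measured by Fe-xylenol orange, 573/405 nm absorbance ratio.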
Starred values were filed as active, the others as inactive; ! = not confirmed by another sample; [ ] = remark or other dose. Calls come from the whole dose curve; as a rule, active = well fitted curve in the direction sought with a large enough effect; inconclusive = small, poorly fitted or top-dose-only effect, or another doubt; inactive = no such curve, though single readings can be large; an effect the other way counts as inactive or inconclusive. Potency is the fitted concentration of half-maximal effect.

What do the screens show for `CN1CCC2(CC1)C(C#N)=C(N)NC(S)=C2C#N`?
G9a block: 6.3µM*; Sfp PPTase inh: -26%; BAZ2B block: inconclusive; JMJD2A Tudor: 4µM*; HP1b chromo inh: -17%; 12-LOX inh: -17%

Results for CCOC(=O)C(NC(=O)C(Cc1ccc(N(CCCl)CCCl)cc1)NC(C)=O)C(C)C (stereo not given) ?
G9a block: inconclusive; Sfp PPTase inh: 6%; BAZ2B block: -36%; JMJD2A Tudor: -11%; HP1b chromo inh: 17%; 12-LOX inh: -4%

Results for CCC(CC)c1cc([C@H]2CN3CC[C@H]2C[C@@H]3CNC(C)=O)nc(-c2ccncc2)n1 ?
12-LOX inh: 45%[176 µM]

Results for CC[C@H]1CN2CC[C@H]1C[C@@H]2CNS(=O)(=O)c1ccc(C)cc1 ?
12-LOX inh: 52%[176 µM]

How did COc1ccc(CC2NCCc3cc(OC)c(OC)cc32)cc1OC (stereo not given) do in these assays?
Sfp PPTase inh: 9%; 12-LOX inh: 10%[57.4 µM]

Results for Cc1cc(-c2cc(C)c(N)c(C)c2)cc(C)c1N ?
JMJD2A Tudor: 50µM*; HP1b chromo inh: inconclusive; 12-LOX inh: -2%

Results for NC(Cc1ccccc1)c1nc2ccccc2[nH]1 (stereo not given) ?
G9a block: inconclusive; Sfp PPTase inh: -9%; BAZ2B block: inconclusive; JMJD2A Tudor: inconclusive; HP1b chromo inh: 60%; 12-LOX inh: 1%

What do the screens show for `CCN1CCN(c2ccc(N)c(C)c2)CC1`?
G9a block: 45µM*; Sfp PPTase inh: 10%; BAZ2B block: -28%; JMJD2A Tudor: -27%; HP1b chromo inh: 3%; 12-LOX inh: 380%

Results for COc1cc(CNCCc2ccc3c(c2)OCO3)ccc1O ?
G9a block: 0%[0.501 µM]; Sfp PPTase inh: 5%; BAZ2B block: 2%; JMJD2A Tudor: -15%; HP1b chromo inh: 37%; 12-LOX inh: inconclusive

What do the screens show for `Nc1ccc(N2CCN(Cc3ccccc3Cl)CC2)c(Cl)c1`?
G9a block: inconclusive; Sfp PPTase inh: 13%; BAZ2B block: 45µM*; JMJD2A Tudor: -8%[11.4 µM]; HP1b chromo inh: inconclusive; 12-LOX inh: 1%

How did COc1cccc(N2C(=O)/C(=C/c3ccc(C)o3)C(=O)NC2=S)c1 do in these assays?
G9a block: 4.5µM*; Sfp PPTase inh: 25µM*; BAZ2B block: 50µM*; JMJD2A Tudor: 22µM*; HP1b chromo inh: inconclusive; 12-LOX inh: 10µM*

Results for Cc1[nH]c2ccc(OC(F)(F)F)cc2c1CCNCc1cccc([N+](=O)[O-])c1 ?
G9a block: 50µM*; Sfp PPTase inh: -17%; BAZ2B block: 50µM*; JMJD2A Tudor: 7.1µM*; HP1b chromo inh: inconclusive; 12-LOX inh: inconclusive

What do the screens show for `CC1=CC2/C=C(\C)CCC(O)C(O)/C=C/C(=O)C23C(=O)NC(CC(C)C)C3C1C` (stereo not given)?
G9a block: inconclusive; Sfp PPTase inh: 16µM*; BAZ2B block: -16%; JMJD2A Tudor: -24%; HP1b chromo inh: 41%

What do the screens show for `CN(C(=O)CCl)C1CCCCC1`?
12-LOX inh: -14%

Results for CCOc1ccc2nc(NC(=O)c3cccn(Cc4ccccc4C)c3=O)sc2c1 ?
G9a block: 9%[59 µM]; BAZ2B block: 1%; JMJD2A Tudor: 4%; HP1b chromo inh: 32%[57 µM]; 12-LOX inh: -1%

What do the screens show for `CCn1c(C2CCNCC2)nn(C)c1=O`?
12-LOX inh: 4%

What do the screens show for `C[C@](N)(CCP(=O)(O)O)C(=O)O`?
G9a block: 14µM*!; Sfp PPTase inh: -20%; BAZ2B block: inconclusive; JMJD2A Tudor: 4µM*; HP1b chromo inh: -15%; 12-LOX inh: inconclusive

How did NS(=O)(=O)c1ccc(CNC(=O)COc2ccc3c4c(c(=O)oc3c2)CCCC4)cc1 do in these assays?
G9a block: 14%; Sfp PPTase inh: -6%; BAZ2B block: -3%[57.1 µM]; JMJD2A Tudor: 35µM*; HP1b chromo inh: 3%; 12-LOX inh: -14%

Results for CN1CC[C@@]2(C)c3cc(O)ccc3N(C)C12 (stereo not given in full) ?
G9a block: 9.5µM*

Results for O=[N+]([O-])c1ccc(N2CCC(O)CC2)c2ccncc12 ?
12-LOX inh: 4%

Results for Cn1nc(C2CCCC2)cc1[C@H]1CN2CC[C@H]1C[C@@H]2CNS(=O)(=O)c1cccs1 ?
12-LOX inh: -5%[176 µM]

How did O=C1NC(=O)N(Cc2ccccc2)C(=O)/C1=C/C=C/c1ccco1 do in these assays?
Sfp PPTase inh: inconclusive; BAZ2B block: 35µM*; JMJD2A Tudor: -30%; HP1b chromo inh: 0%; 12-LOX inh: inconclusive

What do the screens show for `NC(=O)C1CCN(/C=C2\C(=O)NC(=O)N(Cc3ccco3)C2=O)CC1`?
G9a block: inconclusive; Sfp PPTase inh: inconclusive; BAZ2B block: inconclusive; JMJD2A Tudor: 79µM*; HP1b chromo inh: inconclusive; 12-LOX inh: -9%

What do the screens show for `CSc1nccc(N2CCC3(CCCN(CC4CC4)C3)C2)n1` (stereo not given)?
12-LOX inh: 6%

How did Cn1nc(-c2ccc(F)cc2)cc1[C@H]1CN2CC[C@H]1C[C@@H]2CNC(=O)COc1ccccc1 do in these assays?
12-LOX inh: 3%

Results for Cc1cccc(OCC(=O)N2CCN(Cc3ccc(=O)n(C)c3)CC2)c1 ?
12-LOX inh: -3%

How did CCOc1cc(C2NCc3ccccc3-n3cccc32)ccc1OC (stereo not given) do in these assays?
G9a block: inconclusive; Sfp PPTase inh: 6%; BAZ2B block: inconclusive; JMJD2A Tudor: inconclusive; HP1b chromo inh: -9%; 12-LOX inh: 16%

How did Cc1cccc(N2C(=O)NC(=O)/C(=C/c3ccc(-c4ccc(C(=O)O)c(Cl)c4)o3)C2=O)c1 do in these assays?
G9a block: 10µM*; Sfp PPTase inh: 45µM*; BAZ2B block: -14%

Results for Cn1c(O)c(C(c2ccncc2)c2c(O)n(C)c(=S)n(C)c2=O)c(=O)n(C)c1=S ?
G9a block: inconclusive; Sfp PPTase inh: 14%; BAZ2B block: -3%; JMJD2A Tudor: -36%; HP1b chromo inh: 26%; 12-LOX inh: inconclusive

How did CCCCN1C(=O)NC(=O)C2(Cc3cc(C)ccc3N(C)C2)C1=O (stereo not given) do in these assays?
G9a block: inconclusive; Sfp PPTase inh: inconclusive; BAZ2B block: -7%; JMJD2A Tudor: -16%; HP1b chromo inh: 31%; 12-LOX inh: 0%

What do the screens show for `CS(=O)(=O)NC[C@H]1C[C@@H]2CCN1C[C@@H]2CN1C[C@@H]2C[C@H](C1)c1cccc(=O)n1C2`?
12-LOX inh: 45%[176 µM]

How did CC[C@H]1CN2CC[C@H]1C[C@@H]2CNCc1ccc(SC)cc1 do in these assays?
12-LOX inh: 51%[176 µM]
